{"source": "PubChem BioAssay AID1347434", "about": "(National Center for Advancing Translational Sciences (NCATS), 2020)", "note": "Where “and” joins values, the source holds several entries; their conditions need not be identical. Equal values may be shown once. Among all 1,200 compounds or so, about 30 (2%) were called active. Inconclusive results (about 23%) are left out. Only a selection was taken, and actives are over-represented in it overall. Values without a mark were called inactive. Calls follow the shape of the dose curve; as a rule, active = well fitted inhibition curve with a large enough effect; inconclusive = small, poorly fitted or top-dose-only effect; inactive = flat fitted curve, though single readings scatter. % is scaled to controls: 0 for no effect and ±100 for the full control effect; potency is read from the fitted curve at half-maximal effect."}
{"biological_target": "Single-stranded DNA cytosine deaminase (Homo sapiens) (UniProt Q9GZX7)", "sequence (Q9GZX7 whole entry, looked up)": "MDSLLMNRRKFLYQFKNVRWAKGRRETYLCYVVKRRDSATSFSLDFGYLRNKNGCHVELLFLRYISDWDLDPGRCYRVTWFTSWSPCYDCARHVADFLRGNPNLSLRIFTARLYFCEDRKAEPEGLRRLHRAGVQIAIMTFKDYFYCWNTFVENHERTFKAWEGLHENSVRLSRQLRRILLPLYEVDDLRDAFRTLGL", "test": "Confirmatory qHTS assay for inhibitors of Activation Induced Cytidine Deaminase (AID): AID signals", "conditions": "recombinant AID, FRET deamination/UDG coupled fluorescence, 4 h; series mostly up to 115 µM; activity, negative = inhibition: at the top concentration", "from_the_text": "Assay Provider (PI) Patricia Gearhart Ph.D. National Institute on Aging National Institute of Health (NIH), Bethesda, MD Assay Provider (PI) Rahul Kohli Ph.D. Perelman School of Medicine University of Pennsylvania, Philadelphia, PA Activation-Induced Deaminase (AID) is a cytosine deaminase which converts cytosine into uracil within stretches of ssDNA. The presence of uracil in DNA initiates a cascade of mutagenic DNA repair to introduce point mutations and DNA double strand breaks. Specific targeting of AID to the immunoglobulin heavy chain loci (Igh) promotes mutagenesis in the antibody variable region for somatic hypermutation (SHM) or switch regions leading to class switch recombination (CSR). However, AID also plays a role in accumulating unnecessary mutations across the genome. Mis-targeting of AID results in the initiation of tumor development and leads to greater drug resistance among cancer cells when continually expressed. To identify an AID inhibitor, a small molecule library will be screened in collaboration with NCATS core facility at NIH. To confirm biological function, inhibitors will be examined in an in vitro murine B-cell activation assay and subsequent secondary validation screens. Top molecules will be further screened to identify inhibitory efficacy against a wild type primary splenocytes assay. Using these approaches, we hope to identify a small molecule with great efficacy and low toxicity for use as a molecular probe to further characterize AID's intricacies, or even as a therapeutic. A FRET based analysis of cytosine deamination, was developed to identify potential inhibitors of AID catalytic activity. This screen has two signal output, Read 1 evaluates the AID inhibition response. The second readout (Read 2) evaluates UDG response and is uses as a counterscreen to exclude false positive inhibitors. Inhibition in AID and inactivity in the UDG signal is the desired outcome for this assay.\nPROTOCOL TABLE SEQUENCE No. (e.g., 1, 2, 3, etc.); […] (e.g., Cells, Incubation, Reagent, etc.); VALUE; DESCRIPTION 1a; Reagent; 3 uL; [4/3x] 1 uM AID/2.67 U/mL UDG 1b; Reagent; 3 uL; 2 U/mL UDG 1c; Reagent; 3 uL; 1 uM AID 2a; Compound; 46 nL; Follow-up plates (0.64 uM - 10 mM) 2b; Control; 46 nL; ATA (16.4 nM - 10 mM) 3; Time; 10 min; incubation at room temperature 4; Reagents; 1 uL; [4x] 250 nM DJC20 / 250 nM DJC23 [Substrate] 5; Time; 4 hr; incubation at room temperature 6; Reagent; 4 uL; [2x] 250 mM NaOH 7; Time; 15 sec; centrifuge at 1000 rpm 8; Time; 30 min; incubation at room temperature 9a; Detection; fluorescence (Read 1: AID); EnVision (PerkinElmer) plate reader, 540 excitation and 590 emission filters 9b; Detection; fluorescence (Read 2: UDG); EnVision (PerkinElmer) plate reader, 560 excitation and 665 emission filters NOTES (numbers refer to sequence above) 1a; Reagents were dispensed in a medium-binding black solid-bottom Greiner plates (789176F) using a BioRptr liquid dispenser. Dispense 3 uL of [4/3x] 1 uM AID (provided by Kohli lab) and [4/3x] 2 U/mL UDG (NEB M0280L) into columns 1, 2, 5 to 48. 1b; Dispense 3 uL of [4/3x] 2 U/mL UDG into column 3. 1c; Dispense 3 uL of [4/3x] 1 uM AID into column 4. 2a; Compound ([…] [uM]: 0.64; 3.2; 16; 80; 400; 2,000; 10,000; 20,000) double pin-transferred (Dip Factor = 2) using the Kalypsys (Wako USA) pintool equipped with a 1536 pinhead for a final concentration range of 7.32 nM - 114 uM. 2b; 10 mM Aurintricarboxylic Acid (Sigma A1895) (ATA, 8-point, n = 2, 1:2.5 dilution in column 2) double pin-transferred (Dip Factor = 2) using the Kalypsys (Wako USA) pintool equipped with a 1536 pinhead for a [final] range of 186 nM - 114 uM. 3; Room temperature incubation. 4; Dispense 1 uL of substrate mixture from the Kohli lab [4x] […] DJC20 and [4x] 250 nM DJC23 into columns 1 to 48 . 5; Room temperature incubation. 6; Dispense 4 uL of […] [2x] 250 mM NaOH into columns 1 to 48. 7; Centrifugation step to remove bubbles. […]", "units": {"activity, negative = inhibition": "%"}}
{"smiles": "CCc1ccc(CNC(=O)c2ccc(CSc3nc4ccncc4n3Cc3ccccc3)cc2)cc1", "activity, negative = inhibition": 4.54}
{"smiles": "Cc1c(C)n(C)c2ccc(C(=O)N3CCN(c4ccccc4)CC3)cc12", "activity, negative = inhibition": 0.494}
{"smiles": "Cc1cccc(-n2ccnc2SCC(=O)Nc2cccc3ccccc23)c1", "activity, negative = inhibition": 1.1}
{"smiles": "O=C(NCCn1cc(SCc2ccc(C(F)(F)F)cc2)c2ccccc21)c1cccs1", "activity, negative = inhibition": 7.38}
{"smiles": "Cc1oc(-c2cccc(Br)c2)nc1Cn1c(SCc2cccc(F)c2)nc2cccnc21", "activity, negative = inhibition": 0.648}
{"smiles": "O=C(NCc1ccccc1Cl)c1ccc2c(O)c(S(=O)(=O)c3ccccc3)c(=O)[nH]c2c1", "activity, negative = inhibition": -12.7}
{"smiles": "COc1ccc2c(C)cc(SCC(=O)Nc3nsc(-c4ccc(C(C)(C)C)cc4)n3)nc2c1", "activity, negative = inhibition": -8.76}
{"smiles": "COc1ccc(-c2nc(CSCC(=O)N3CCN(c4cccc(C)c4C)CC3)c(C)o2)cc1OC", "activity, negative = inhibition": -11}
{"smiles": "CCCCSCCCNC(=O)c1cn(CC)c2ccc(S(=O)(=O)N(C)C3CCCCC3)cc2c1=O", "activity, negative = inhibition": -21.7}
{"smiles": "CCOC(=O)C1=C(CN(CC)Cc2ccccc2)NC(=O)NC1c1ccc(Cl)cc1", "note": "(stereo not given)", "activity, negative = inhibition": -14}
{"smiles": "COc1ccc(Nc2ncc(C(=O)Nc3cccc(OC)c3)c3ccccc23)cc1", "activity, negative = inhibition": -1.42}
{"smiles": "Cc1cccc(N(CC(=O)NCCSCc2cccc(Cl)c2)S(=O)(=O)c2ccccc2)c1C", "activity, negative = inhibition": -3.57}
{"smiles": "O=C(NCCn1cc(SCc2cccc(F)c2)c2ccccc21)c1cccc(C(F)(F)F)c1", "activity, negative = inhibition": 2.49}
{"smiles": "COc1ccccc1C(=O)Oc1c(Sc2ccccc2)c(C)nn1-c1ccccc1", "activity, negative = inhibition": 3.97}
{"smiles": "Cc1cccc(N2CCN(C(=O)C3CCN(c4ncnc5c4nc4n5CCCCC4)CC3)CC2)c1C", "activity, negative = inhibition": -17.9}
{"smiles": "CC(C)(Sc1ccc(CCN(CCCCC2CCCCC2)C(=O)NC2CCCCC2)cc1)C(=O)O", "Potency": "31.6 µM (active) and 112 µM (active)"}
{"smiles": "C[N+](C)(CCCCCC[N+](C)(C)CCCN1C(=O)c2cccc3cccc(c23)C1=O)CCCN1C(=O)c2cccc3cccc(c23)C1=O", "Potency": "5.01 µM (active)"}
{"smiles": "Cc1ccccc1Nc1c(-c2ccc(N3CCOCC3)cc2)nc2ccccn12", "activity, negative = inhibition": 3.96}
{"smiles": "CCN(CC)CCCNC(=O)c1ccc2c(c1)sc1nc(-c3ccc(C)cc3)cn12", "activity, negative = inhibition": -24.7}
{"smiles": "Cc1cccc(CCNc2ncnc3onc(-c4ccc(Cl)cc4)c23)c1", "activity, negative = inhibition": 2.28}
{"smiles": "CCc1nc2ccc(C(=O)N3CCN(c4ccc(Cl)cc4)CC3)cc2nc1CC", "activity, negative = inhibition": -22.4}
{"smiles": "CC1=C(C(=O)NCc2cccc(Cl)c2)C2(CCCCCC2)OC1=O", "activity, negative = inhibition": 1.97}
{"smiles": "N#C/C(=C\\c1ccc(-c2ccc(Cl)c(C(=O)O)c2)o1)c1nc2ccccc2[nH]1", "activity, negative = inhibition": -24.3}
{"smiles": "Cc1nc2nc(SCC(=O)N(C)Cc3ccccc3)nn2c(C)c1Cc1ccccc1Cl", "activity, negative = inhibition": -17.7}
{"smiles": "CCc1ccc(CN(Cc2ccco2)c2cnc(S(C)(=O)=O)nc2C(=O)Nc2ccc(C)c(Cl)c2)cc1", "activity, negative = inhibition": -7.49}
{"smiles": "COc1cccc(Nc2cc(-c3ccccc3)nc(C)n2)c1", "activity, negative = inhibition": -3.46}
{"smiles": "COc1ccc(CCN2CCC(CNC(=O)c3cnn(-c4cccc(Cl)c4)c3C3CCN(C(=O)OC(C)(C)C)CC3)CC2)cc1", "Potency": "31.6 µM (active)"}
{"smiles": "Cc1cc(C)c(NC(=O)CSc2ncc(S(=O)(=O)c3ccc(C(C)(C)C)cc3)c(=O)[nH]2)c(C)c1", "activity, negative = inhibition": -9.91}
{"smiles": "CCN(CC)CCNC(=O)c1ccc2c(=O)n3nc(Nc4cccc(Cl)c4C)sc3nc2c1", "Potency": "50.1 µM (active)"}
{"smiles": "CCn1cc2nc(SCC(=O)Nc3ccccc3C(F)(F)F)n(Cc3ccc(C)cc3)c(=O)c2n1", "activity, negative = inhibition": -22.9}
{"smiles": "Clc1ccc(-c2noc3ncnc(NCCCN4CCN(c5ccccc5)CC4)c23)cc1", "activity, negative = inhibition": 0.554}
{"smiles": "CCOc1ccc(NC(=O)CN(C)S(=O)(=O)c2ccc3c(c2)c(=O)n(C)c(=O)n3C)cc1", "activity, negative = inhibition": 8.36}
{"smiles": "OCC1O[C@H]([S-])[C@H](O)[C@@H](O)[C@@H]1O.[Au+]", "note": "(stereo not given in full)", "Potency": "12.6 µM (active)"}
{"smiles": "Cc1ccc(Cc2c(C)nc3nc(SCC(=O)NC(C)c4ccccc4)nn3c2C)cc1", "note": "(stereo not given)", "activity, negative = inhibition": -6.04}
{"smiles": "CC(=O)c1ccc(NC(=O)C2CCN(c3nnc(C)c4c(C)n(-c5ccccc5)nc34)CC2)cc1", "activity, negative = inhibition": -29.1}
{"smiles": "COc1ccc(N2CCN(C(=O)c3sc4nc5n(c(=O)c4c3C)CCC5)CC2)cc1", "activity, negative = inhibition": -13.6}
{"smiles": "CCc1ccccc1NC(=O)CN(c1ccccc1OC)S(=O)(=O)c1ccc(C)cc1", "activity, negative = inhibition": -5.91}
{"smiles": "CCOC(=O)C1CCN(c2nc3c(S(=O)(=O)c4ccccc4)nnn3c3ccsc23)CC1", "activity, negative = inhibition": -6.88}
{"smiles": "CCc1ccc(CN(Cc2ccco2)C(=O)c2ccc(C)cc2)cc1", "activity, negative = inhibition": 1.83}
{"smiles": "CCc1cnc2c(c1SCc1ccccc1C)c(=O)n(C)c(=O)n2C", "activity, negative = inhibition": -3.91}
{"smiles": "COc1ccc(-c2coc3c2c(C)cc2oc(=O)c(CC(=O)O)c(C)c23)cc1", "Potency": "50.1 µM (active)"}
{"smiles": "CCc1ccc(NS(=O)(=O)c2ccc3oc(=O)c4ncn(CC)c4c3c2)cc1", "activity, negative = inhibition": -15.8}
{"smiles": "Cc1ccc(C)c(C(=O)N2CCC(c3nc4c(nnn4Cc4ccccc4)c(=O)[nH]3)CC2)c1", "activity, negative = inhibition": -19.8}
{"smiles": "CCc1nc(Nc2ccc(F)c(Cl)c2)c2c3c(sc2n1)CCCC3", "activity, negative = inhibition": 2.84}
{"smiles": "Cc1cccc(N2CCN(C(=O)C(C)n3nc(C)n4c(cc5occc54)c3=O)CC2)c1C", "note": "(stereo not given)", "activity, negative = inhibition": -6.52}
